Test results: PubChem BioAssay (NCI)
This is part of a sample that, as a whole, favours compounds with a hit. Of some 83,000 tested, about 20% had one in any assay.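 The endpoint reported here, percent growth, reads 100 for growth as untreated, 0 for no net growth and -100 for all cells dead.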 Values without a mark were called inactive. The source made the active and inactive calls. The calls were made as follows: active = growth percent below 10; inactive = the rest.

Experiments:
Experiment in all cases: NCI-60 one-dose screen, 48 h (100 = growth as untreated, 0 = no growth, -100 = all killed)
Conditions in all cases: 10 µM unless noted
T-47D breast = tested on: T-47D breast
BT-549 breast = tested on: BT-549 breast
MDA-MB-435 melanoma = tested on: MDA-MB-435 melanoma
SW-620 colon = tested on: SW-620 colon
MCF7 breast = tested on: MCF7 breast
HCT-116 colon = tested on: HCT-116 colon
HCC-2998 colon = tested on: HCC-2998 colon
KM12 colon = tested on: KM12 colon

Structure (SMILES)	growth (T-47D breast)	growth (BT-549 breast)	growth (MDA-MB-435 melanoma)	growth (SW-620 colon)	growth (MCF7 breast)	growth (HCT-116 colon)	growth (HCC-2998 colon)	growth (KM12 colon)
CCSc1sc(-c2ccc(C)cc2)nc1[P+](c1ccccc1)(c1ccccc1)c1ccccc1	-22% (active)	-19.1% (active)	-26.8% (active)	4.99% (active)	-4.84% (active)	-20.9% (active)	-23.1% (active)	-63.2% (active)
CN1CCN(c2ccc3nc(-c4[nH]ncc4Nc4ncnc5c4OCCCN5)[nH]c3c2)CC1	-27.4% (active)	-74.2% (active)	-80.1% (active)	-58.1% (active)	-57.2% (active)	-11.8% (active)	-84.2% (active)	-72.7% (active)
CC(C)c1cc(C(=O)O)c(O)c(C(C)C)c1.CC(C)c1cc(C(=O)O)c(O)c(C(C)C)c1.[Mn]	82%	91.2%	108%	106%	104%	103%	134%	98.1%
CC(Cc1ccco1)C(=O)NC(N)=O (configuration not stated)	114%	106%	105%	104%	102%	106%	105%	105%
CC(=O)O[C@H]1CC[C@]2(C)[C@H]3CC=C4[C@@H]5[C@H](C)[C@@H](C)CC[C@]5(C(=O)NCCNCCNCCN)CC[C@@]4(C)[C@]3(C)CC[C@H]2C1(C)C	63.8%	93.7%	83%	87.3%	58.1%	62.3%	80%	86.2%
C=C(C)[C@@H]1CC[C@]2(CN)CC[C@]3(C)[C@H](CC[C@@H]4[C@@]5(C)CCC(=O)NC(C)(C)[C@@H]5CC[C@]43C)[C@@H]12	53.9%	80.8%	92.7%	75.9%	41.5%	11.7%	97.7%	81%
COC(=O)[C@@H]1[C@H]2C[C@H]3c4[nH]c5cc(OC)ccc5c4CCN3C[C@@H]2C[C@H](OC(=O)/C=C/c2ccnc(OC)c2)[C@H]1OC	67.1%	81.2%	97.5%	98.3%	72.6%	73.4%	105%	98.8%
CC(=O)OCCCCCCn1c2ccccc2c2c3c(c4c5ccccc5n(C)c4c21)C(=O)N(O)C3=O	42.9%	69.2%	75.9%	76.4%	30.4%	48.6%	76%	68.8%
COc1ccc(C2CC(=O)c3c(nc4ccc(Cl)cc4c3N)C2)cc1 (configuration not stated)	109%	102%	93.6%	106%	95.6%	100%	111%	103%
O=c1c(CNc2ccc(S(=O)(=O)Nc3nccs3)cc2)coc2ccccc12	94.3%	99.5%	112%	101%	110%	100%	105%	111%
NS(=O)(=O)c1ccc(CCNC(=O)/C=C/c2ccc(Cl)cc2)cc1	90.7%	108%	95.6%	102%	92.5%	100%	116%	98.6%
COC(=O)[C@]12CC[C@@H](C(C)=O)[C@@H]1[C@H]1CC[C@@H]3[C@@]4(C)C/C(=C/c5cccnc5)C(=O)C(C)(C)[C@@H]4CC[C@@]3(C)[C@]1(C)CC2	24.4%	46%	72.6%	25.3%	19.2%	3.92% (active)	75.8%	60.5%
CCOc1ccc(NC(=O)c2ccoc2COc2ccccc2)cc1	108%	109%	103%	104%	95.9%	93.6%	109%	98.8%
COC(=O)[C@]12CC[C@@H](C)[C@H](C)[C@@H]1C1=CC[C@@H]3[C@@]4(C)C[C@@H](OC(C)=O)[C@H](OC(C)=O)[C@@](C)(COC(C)=O)[C@@H]4[C@H](O)C[C@@]3(C)[C@]1(C)CC2	-13.6% (active)	0.787% (active)	17.4%	20.7%	5.21% (active)	9.38% (active)	5.84% (active)	8.42% (active)
Cc1ccc(-c2ccc(/C=C(\C#N)c3nc(-c4ccco4)cs3)o2)cc1	-22.8% (active)	103%	98.6%	99.8%	14.5%	98%	54.8%	61.2%
O=C1CN(c2ccccc2)C(=O)C1C(=O)Nc1ccc(Cl)c(Cl)c1 (configuration not stated)	12.7% [100 µM]	23.4% [100 µM]	7.79% [100 µM] (active)	20.1% [100 µM]	15.7% [100 µM]	-19.4% [100 µM] (active)	2.18% [100 µM] (active)	17.2% [100 µM]
COc1ccc(/C=C/C(=O)NCCO)cc1	89.8%	102%	104%	99.3%	94.8%	101%	103%	103%
COc1cc2nc(Cl)nc(Nc3cccc(C(=O)/C=C/c4ccccc4)c3)c2cc1OC	68.8%	62.9%	36.5%	-11.9% (active)	12.3%	-52.1% (active)	57.4%	9.13% (active)
COc1ccc(C(=O)c2cc(OC)c(OC)c(OC)c2)cc1/C=C/C(=O)c1cc(OC)c(OC)c(OC)c1	89.7%	86.8%	65.2%	92.9%	75.2%	67.8%	100%	86.6%
CN1CCN(c2nc(-c3cccc4ccccc34)nc3sc4c(c23)CCCCCC4)CC1	67.2%	91.9%	93.3%	83.8%	68.2%	67.9%	95.8%	98.8%
COc1cccc(-c2nn(-c3ccccc3)cc2-c2ccnc(NCCNS(=O)(=O)c3cccc(F)c3)c2)c1	6.41% (active)	46.9%	20%	46%	14.1%	21.4%	17.1%	19.6%
N=C(N)c1ccc(S(N)(=O)=O)cc1	101%	94.2%	98.5%	105%	99.4%	93.9%	93.9%	106%
COc1cc2[nH]c(C(=O)c3cc(OC)c(OC)c(OC)c3)c(N)c2cc1C#CCO	56%	54%	-27.1% (active)	16.9%	10.1%	10%	13.5%	10.8%
C[C@@H]1CCCCCCCCC[C@H](O)C(=O)C[C@@H](SC[C@@H](O)C(=O)O)C(=O)O1	75.8%	91.8%	103%	103%	33.9%	54.5%	109%	95.8%
COc1cc2c(cc1-c1c(C)noc1C)ncc1nc(C3CC3)n([C@H](C)COC(F)F)c12	32.7%	71.6%	44.3%	62.7%	21.7%	37%	57.3%	51.5%
COc1cc(/C=C/c2cc(/C=C/c3ccc(O)c(OC)c3)n(-c3ccc(Cl)cc3)c(=O)n2)ccc1O	86%	66.9%	74.9%	85.6%	47.6%	50.6%	104%	77%
C=C(C)[C@@H]1CC[C@]2(C(=O)O)CC[C@]3(C)[C@H](CC[C@@H]4[C@@]5(C)C/C(=C/c6ccc(OC)cc6)C(=O)C(C)(C)[C@@H]5CC[C@]43C)[C@@H]12	13.3%	26.2%	30.3%	21.9%	5.66% (active)	5.84% (active)	21.7%	21.3%
COc1cc2ncnc(Nc3ccc(Oc4ccnc(C)c4)c(C)c3)c2cc1NC(=O)CC1CCSS1 (configuration not stated)	-66% (active)	-48.4% (active)	-33.4% (active)	-33.7% (active)	-69.6% (active)	-65.5% (active)	-88.6% (active)	-68.8% (active)
NC1=NN=C2N(N)C(=O)c3cnn(-c4ccccc4)c3N2c2nc(-c3ccccc3)cc(-c3ccccc3)c21	71.1%	108%	108%	104%	65.5%	93.7%	107%	103%
